Measured values: PubChem BioAssay AID2730 (National Center for Advancing Translational Sciences (NCATS), 2010)
Some of the results follow. Inconclusive results are not listed. Calls of active or inactive are those of the source. Calls follow the shape of the dose curve; as a rule, active = well fitted inhibition curve with a large enough effect; inconclusive = small, poorly fitted or top-dose-only effect; inactive = no such curve, though single readings can be large or run the other way.

experiment: High Content Assay for Compounds that inhibit the Assembly of the Perinucleolar Compartment: Confirmation of PNC Inhibition; details: PC3M PTB-GFP, PNC prevalence imaging, 16 h; series mostly up to 46.1 µM; activity, negative = PNC inhibition: at the top concentration
Source text: High Content Assay for Compounds that inhibit the Assembly of the Perinucleolar Compartment NIH Chemical Genomics Center [NCGC] NIH Molecular Libraries Probe Centers Network [MLPCN] MLPCN Grant: MH082371-01A2 Assay Submitter (PI): Sui Huang, Northwestern University, Feinberg School of Medicine, Cell and Molecular Biology, Chicago, Illinois. The perinucleolar compartment (PNC) is a non-membrane-bound nuclear subdomain that is associated with but structurally distinct from the nucleolus. The PNC is a heritable trait, in which the number of PNCs per cell in daughter cells often mimics that of their mother cells. The PNC is heterogeneous in shape, is stable through interphase, disassembles during mitosis, and reassembles in early G1. The PNC is concentrated with newly synthesized RNA polymerase III (pol III) RNAs (MRP RNA, RNAse P H1 RNA, hY RNAs[hY1, 2, 5], Alu RNA, and SRP [7SL] RNA) and RNA binding proteins (nucleolin, PTB, CUG-BP, KSRP, Raver1, Raver2, and Rod). […] Extensive in vitro studies have shown that the PNC is unique to tumor cells and preferentially forms in tumor cells derived from solid tissues. Examination of cancer cell lines from various origins and malignant capacities has shown that PNC prevalence correlates with the malignancy of tumors and has the potential to be developed as a pan-cancer prognostic marker. […] Although the PNC is associated with a DNA locus and a handful of components have been identified, much remains to be investigated regarding the structure and function of the PNC and its mechanistic link to cancer. We have previously shown that PNC prevalence reduction is a valid strategy to identify compounds that can be used to study the structure and function of the PNC. It is necessary, however, to create a screening platform that is able to test a large number of compounds in an automated fashion. Here we report the development and robustness of an automated whole-cell phenotypic image-based screening assay that is capable of identifying such compounds. Compounds active in the primary screen were then re-screened in concentration-response to confirm activity.
PNC High Content Imaging Assay Procedure: 1. Cells at a density of 75-90% confluency in T175 flasks were harvested using 7 ml TrypLE Express cell dissociation reagent. After dissociation (5 minutes room temperature incubation) 10 ml of complete media was added to the TrypLE/cell suspension. The liquid was transferred to a 50 ml Conical tube and cells were pelleted at 1000 RPM for 5 min. Supernatant was removed and cells were resuspended to a final density of 150-200 cells/ul in complete media. 2. Cells were plated in 5 ul volume (750-1000 cells/well) into 1536 well Black uclear Aurora Low Base plates and allowed to recover and adhere at 37 C in a humidified 5% CO2 incubator for 4 hours. 3. After 4 hour incubation, compound libraries (23 nl of […] in columns 5-48) were transferred to the plates in duplicate using a 1536 well pintool. Camptothecin positive control (59 uM final) was added to column 2 and 1:3 dilutions of camptothecin was added to column 3. DMSO negative controls were present in columns 1 and 4. 4. After a 16 hour incubation in the 37 C incubator, cells were fixed by the addition of 4 ul of 6% EM grade paraformaldehyde (containing 0.1% triton X 100) directly to the cells. The plates were incubated at room temperature for 20 minutes. […]

SMILES | activity, negative = PNC inhibition | Potency
COC(=O)C1=C(C)N(c2ccc(Br)cc2)C(=O)/C1=C\c1ccco1 | -26.2% (inactive) | 
CCOC(=O)c1c(-c2cccc(C)c2)csc1NC(=O)c1c(-c2ccccc2)noc1C |  | 2.51 µM (active)
N=c1c2c(-c3ccccc3)c(-c3ccccc3)n(Cc3ccccc3)c2ncn1CCCO |  | 4.47 µM (active)
COC(=O)c1ccc(CSc2ccccc2C)o1 | 9.2% (inactive) | 
Cn1c2ccccc2c(=O)c2c(=O)n(Cc3ccco3)c(COc3ccccc3)nc21 |  | 11.2 µM (active)
